# Laboratory results: paper PMC4336329 (PLoS ONE, 2015)
# In all, about 310,000 compounds went through this assay and about 14,000 (4.5%) showed an effect of 50% or more. The effect is printed as a negative number. This excerpt belongs to a sample that is enriched for strong results.
# Biological target: human ether-à-go-go-related gene (hERG) potassium channel (human, UniProt Q12809)
# Experiment: primary screen, population patch clamp on CHO cells stably expressing hERG; higher = less effect of the substance
# 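Further: peak tail current of the secondary pulse compared with the same well before compound.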
# human ether-à-go-go-related gene (hERG) potassium channel, sequence (Q12809 whole entry, looked up): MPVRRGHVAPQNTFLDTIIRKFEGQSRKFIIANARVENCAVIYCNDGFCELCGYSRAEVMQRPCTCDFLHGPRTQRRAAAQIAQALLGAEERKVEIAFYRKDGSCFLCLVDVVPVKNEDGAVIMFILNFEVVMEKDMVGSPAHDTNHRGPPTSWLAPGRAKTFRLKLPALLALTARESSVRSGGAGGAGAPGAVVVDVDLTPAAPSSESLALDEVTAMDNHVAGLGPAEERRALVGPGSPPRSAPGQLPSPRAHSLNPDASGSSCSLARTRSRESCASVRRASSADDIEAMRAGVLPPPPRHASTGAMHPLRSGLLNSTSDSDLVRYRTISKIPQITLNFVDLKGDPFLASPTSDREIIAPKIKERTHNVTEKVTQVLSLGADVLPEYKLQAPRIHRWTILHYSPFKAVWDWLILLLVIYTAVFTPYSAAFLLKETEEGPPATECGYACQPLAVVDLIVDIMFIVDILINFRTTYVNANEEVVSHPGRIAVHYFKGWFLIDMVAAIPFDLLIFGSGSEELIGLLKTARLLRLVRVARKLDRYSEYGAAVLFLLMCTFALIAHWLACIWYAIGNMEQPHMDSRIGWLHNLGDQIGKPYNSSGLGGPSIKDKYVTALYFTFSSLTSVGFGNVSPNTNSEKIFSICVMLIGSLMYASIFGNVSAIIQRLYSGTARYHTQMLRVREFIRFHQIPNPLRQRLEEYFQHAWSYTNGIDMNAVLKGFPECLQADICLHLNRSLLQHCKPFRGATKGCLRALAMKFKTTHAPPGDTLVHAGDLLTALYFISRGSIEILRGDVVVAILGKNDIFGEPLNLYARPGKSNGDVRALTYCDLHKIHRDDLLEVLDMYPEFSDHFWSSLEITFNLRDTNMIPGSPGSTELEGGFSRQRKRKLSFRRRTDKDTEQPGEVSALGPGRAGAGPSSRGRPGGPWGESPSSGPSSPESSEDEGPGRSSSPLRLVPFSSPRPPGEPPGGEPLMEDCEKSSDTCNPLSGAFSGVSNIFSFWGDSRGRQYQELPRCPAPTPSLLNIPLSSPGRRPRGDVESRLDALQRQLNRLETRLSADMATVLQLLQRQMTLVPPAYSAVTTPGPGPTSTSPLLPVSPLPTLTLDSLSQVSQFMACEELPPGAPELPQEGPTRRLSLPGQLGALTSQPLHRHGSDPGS
row,SMILES,"hERG current change (%, negative = inhibition) at 10uM"
1,CC(C)=Cc1oc2ccc([N+](=O)[O-])cc2c1N1CC(C)OC(C)C1 (centres unmarked),18.7%
2,Cc1nc2nc(-c3ccc(Cl)cc3)nn2c(C)c1Cl,8.82%
3,O=C(O)c1cccc(S(=O)(=O)N2CC=C(c3ccccc3)CC2)c1,-4.64%
4,CCc1cc(Cn2nc(-c3ccccc3)cc2C(=O)O)on1,-1.7%
5,c1ccc(OCCCc2nc(-c3ccccn3)no2)cc1,-0.0161%
6,O=C(c1cccs1)N1CCN=C1SCc1ccccc1,7.77%
7,CCN1CCCC1CNC(=O)c1cc(N)ccc1OC.O.O=C(O)C(=O)O (centres unmarked),13.5%
8,COc1ccc(-n2c(SCC(=O)NCc3cccs3)nnc2-c2ccoc2C)cc1,-78%
9,COCCN1CCN(C(=O)C2CCC(=O)N(Cc3ccccc3OC)C2)CC1 (centres unmarked),8.85%
10,CCCCc1ccc(N=N/C(C(=O)Nc2ccc(NC(C)=O)cc2OC)=C(/C)O)cc1,-50.2%
11,CCOc1ccc(CSC(=N)N)cc1Cl.Cl,-15.2%
12,Cc1ccc(Nc2c([N+](=O)[O-])cc(C(=O)N3CC(=O)Nc4ccccc43)cc2[N+](=O)[O-])c(C)c1,15.2%
13,Cc1cc(C(C)(C)C)ccc1OCCN(C)C,-7.47%
14,Cc1ccc(C(c2sc3nc(C)nn3c2O)N2CCN(C(=O)c3ccco3)CC2)cc1 (centres unmarked),-31.4%
15,O=C(CN1C(=O)CSC1=O)c1ccccc1,1.83%
16,OCCCNc1ncnc2oc(-c3ccccc3)c(-c3ccccc3)c12,-13.2%
17,COc1ccc(S(=O)(=O)Nc2ccc(C(F)(F)F)cc2)cc1OC,-12.4%
18,COc1ccc(NC(=S)NCc2ccco2)c(OC)c1,-2.08%
19,Cc1csc2ncnc(N3CCN(C(=S)Nc4ccc(C(F)(F)F)cc4)CC3)c12,-16.7%
20,COc1ccccc1CNC(=O)c1cnn2c(C(F)F)cc(C)nc12,-26.4%
21,C=CCC1(CC=C)CCCN1C(=O)C1CCC(=O)N(CCc2ccc(Cl)cc2)C1 (centres unmarked),-60%
22,Cc1ccccc1S(=O)(=O)Cc1ccc(C(=O)NCCN(C)Cc2ccccc2)o1,-48.5%
23,COc1ccc(C(=O)Nc2ccccc2C)cc1S(=O)(=O)N1CCOCC1,2.73%
24,COc1ccc(/C=C(\NC(=O)c2ccccc2)C(=O)NCCN2CCOCC2)cc1,-34.3%

row,SMILES,"hERG current change (%, negative = inhibition) at 10uM"
1,COc1ccc(C)cc1NC(=O)Nc1ccc(C(=O)N2CCCC2)cc1,-23%
2,c1cnc(Sc2ccc3nnnn3n2)nc1,-56.4%
3,Cc1cc(C)c(S(=O)(=O)N2CCCC(C(=O)NCc3cccnc3)C2)c(C)c1 (centres unmarked),-27%
4,CC1(C)CC(=O)C(C=NCC2CCN(C(=O)Nc3ccc(Cl)c(Cl)c3)CC2)=C(O)C1,-23.8%
5,Cc1ccc(C(=O)NC2CC(=O)N(c3ccc4c(c3)OCCO4)C2)cc1[N+](=O)[O-] (centres unmarked),14.6%
6,O=C(NCCNc1ccc([N+](=O)[O-])cc1)c1ccccc1Br,-43.3%
7,CCOC(=O)N1CCC(N2C(=O)c3ccc(C(=O)Nc4ccc(OC)c(OC)c4)cc3C2=O)CC1,23.2%
8,COc1ccc(CCC(C)NCc2ccc(F)cc2)cc1 (centres unmarked),-44.8%
9,COc1ccc(N2CCN(S(=O)(=O)c3ccc4c(c3)N(C(C)=O)CCO4)CC2)cc1,-18.4%
10,CCN1CCN(CC(O)COc2ccc(Cl)cc2)CC1.Cl (centres unmarked),-36.2%
11,COc1ccc(Nc2c(-c3ccc(C)cc3)nc3cnccn23)cc1,-24.5%
12,Cn1c(SCC(=O)NNC(=O)Cc2ccccc2)nc2ccccc2c1=O,11.7%
13,O=C(OCc1ccccc1)/C(=C/c1cccc(Br)c1)NC(=O)c1ccco1,-52.5%
14,CC(=O)c1c(C)[nH]c(C(=O)CSc2nc3ccccc3c(=O)n2CCCN2CCOCC2)c1C,-15.5%
15,Clc1ccc(C(CCN2CCCC2)Cc2ccccc2)cc1 (centres unmarked),-62.7%
16,Cc1ccc(CNC(=O)CCC2CCCN(Cc3cccc4cccnc34)C2)o1 (centres unmarked),-66%
17,CCc1ccc(-c2cc3c(=O)n(CC(=O)NCCCN4CCN(CC)CC4)nc(C)n3n2)cc1,-30%
18,CCOC(=O)C1=C(CN2CCN(C(=O)c3ccco3)CC2)NC(=O)NC1c1ccccc1 (centres unmarked),-43.7%
19,O=C(C1=C[C@H](c2ccc(C(F)(F)F)cc2)C[C@H](OCCCCO)O1)N1CCN(Cc2ccccc2)CC1,-49.6%
20,CC(C)OCCCn1c(SC(C)C(=O)NCC2CCCO2)nc2cc(Cl)ccc2c1=O (centres unmarked),-20.6%
21,CC(=O)NC1CC2CCCC(C1)N2C(=O)Nc1ccc(Cl)c(C(F)(F)F)c1 (centres unmarked),-3.34%
22,C=CCOC(=O)C1=C[C@@H](c2ccccc2)[C@H](CCCO)[C@@H](OCC)O1,-9.65%
23,CCc1ccc2c(c1)Sc1ccccc1CC2N1CCN(C)CC1.CS(=O)(=O)O.O (centres unmarked),-69%
